The results in this text go back to ChEMBL document CHEMBL3433997, “St. Jude Leishmania screening dataset” (2016).

Holding throughout (type): functional
For experiment [1], the target named is Solute carrier family 2, facilitated glucose transporter member 1 (Homo sapiens) (UniProt P11166). As to the kind of experiment: ST_JUDE_LEISH: Cytotoxicity at 2uM final concentration against transgenic Leishmania Mexicana promastigotes LmGLUT1 that are glucose transport deficient and complemented with the human glucose transporter GLUT1. Activity is measured by DNA content using SYBR green in vitro.

For experiment [2], the target named is Hexose transporter 1 (Plasmodium falciparum) (UniProt O97467). Kind of experiment: ST_JUDE_LEISH: Cytotoxicity at 2uM final concentration against transgenic Leishmania Mexicana promastigotes LmPfHT that are glucose transport deficient and complemented with the Plasmodium falciparum hexose transporter. Activity is measured by DNA content using SYBR green in vitro.

The target in experiment [3] is Glucose transporter (Leishmania mexicana) (UniProt O61059). As to the kind of experiment: ST_JUDE_LEISH: Cytotoxicity at 2uM final concentration against transgenic Leishmania Mexicana promastigotes LmGT2 that are glucose transport deficient and complemented with the L. Mexicana glucose transporter 2. Activity is measured by DNA content using SYBR green in vitro.

Chain of Solute carrier family 2, facilitated glucose transporter member 1 (Homo sapiens) (P11166 whole entry): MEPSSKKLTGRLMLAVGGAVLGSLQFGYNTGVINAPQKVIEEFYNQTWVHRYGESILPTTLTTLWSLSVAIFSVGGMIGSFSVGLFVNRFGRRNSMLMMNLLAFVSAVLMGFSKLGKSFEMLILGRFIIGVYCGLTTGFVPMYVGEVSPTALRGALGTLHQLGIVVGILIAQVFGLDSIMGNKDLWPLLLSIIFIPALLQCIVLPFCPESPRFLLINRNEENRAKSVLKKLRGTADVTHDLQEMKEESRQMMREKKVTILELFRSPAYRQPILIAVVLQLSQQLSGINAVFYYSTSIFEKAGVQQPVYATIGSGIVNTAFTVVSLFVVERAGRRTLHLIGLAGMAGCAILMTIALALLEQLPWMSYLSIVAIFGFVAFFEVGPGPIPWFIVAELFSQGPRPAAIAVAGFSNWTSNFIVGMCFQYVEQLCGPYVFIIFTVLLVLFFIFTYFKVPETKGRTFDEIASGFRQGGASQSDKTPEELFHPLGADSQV

On to `CCOc1ccc(C=CC(=O)Nc2ccc3nc(N4CCOCC4)cc(C)c3c2)cc1OC`, for which the values for the inhibition in experiment [1], in experiment [2] and in experiment [3] were 10.1%, 9.63% and 4.75%, respectively.
`CCN(CC)c1nc(N)c2c(N)nc3c(c2c1C#N)C(=O)CN3Cc1ccccc1`: the results for the inhibition in experiment [1], in experiment [2] and in experiment [3] were 7.21%, 6.8% and 6.97%, respectively.
For the molecule `CN(C)Cc1c(O)ccc2[nH]c(-c3ccc(F)cc3F)nc12`, the results for the inhibition in experiment [1], in experiment [2] and in experiment [3] were 1.13%, 1.4% and -1.59%, respectively.
In the case of `CN1CCC(N(Cc2ccc(-c3ccc(C(F)(F)F)cc3)cc2)C(=O)Cn2c(SCc3cccc(F)c3F)cc(=O)c3c2CCC3)CC1`, the inhibition in experiment [1] is -1.29%; in experiment [2] it was 0.12%; in experiment [3] it was 1.56%.
For `COc1c(C2CCN(CCCCNC(=O)c3cccc(-c4ccc(C(F)(F)F)cc4)c3)CC2)ccc2c1CCCC2`, the figures for the inhibition in experiment [1], in experiment [2] and in experiment [3] were 2.51%, 1.75% and 11.1%, respectively.
For `CC(C)(C)c1ccc(CNC(=O)c2ccc(-c3nc4ccc(Cl)cc4[nH]3)cc2)cc1`, the inhibition in experiment [1] amounted to 1.67%; in experiment [2] it was 1.77%; in experiment [3], 1.63%.
For the molecule `O=[N+]([O-])c1c(O)nc2c(c1O)CCC2`, the values for the inhibition in experiment [1], in experiment [2] and in experiment [3] were 4.52%, 4.36% and 4.11%, respectively.
As to `OC1CCCN(Cc2cccc(-c3ccc(-c4nc5cc(C(F)(F)F)ccc5[nH]4)cc3)c2)C1` (stereo not given), the inhibition in experiment [1] stood at 2.67%; in experiment [2], 2.8%; in experiment [3] it was 3.54%.
With `CC(C)C[C@H](NC(=O)c1cc2cc(OCCN3CCNCC3)ccc2o1)C(=O)NC1CC[C@@H](C)N(C(=O)Nc2ccc(Cl)cc2)CC1=O` (stereo not given in full), the inhibition in experiment [1] came out at 3.2%; in experiment [2] it was 5.04%; in experiment [3] it was 3.85%.
For `O=C(Nc1ccc(Br)cc1)N1CCC(n2c(-c3ccccc3)nc3cccnc32)CC1`, in that order: 2.24%, 1.56% and 4.12%.
As to `Cc1ccnc(NC(c2ccc(Cl)c([N+](=O)[O-])c2)c2ccc3cccnc3c2O)c1` (stereo not given), the figures for the inhibition in experiment [1], in experiment [2] and in experiment [3] were 0.43%, -0.87% and -1.39%, respectively.
Take `CN1CCC(N(C)C(=O)C=Cc2cn(-c3ccccc3)nc2-c2cc3ccccc3o2)CC1`: the inhibition in experiment [1] was 3%; in experiment [2] it was 1.17%; in experiment [3], -0.25%.
For `CN1CCC(C(=O)Nc2cccc(-c3ccc(-c4nc5cc(F)ccc5[nH]4)cc3)c2)CC1`, in that order: 8.64%, 10.3% and 9.64%.
As to `CN(C)C(S)=NN=Cc1cccc(O)c1O`, the results for the inhibition in experiment [1], in experiment [2] and in experiment [3] were 6.64%, 6.87% and 4.78%, respectively.
As to `O=c1nc(NCCCNCc2cc3c(Cl)cc(Cl)cc3[nH]2)[nH]c2ccsc12`, the inhibition in experiment [1] was found to be 81.4%; in experiment [2], 96.7%; in experiment [3], 83.9%.
For the molecule `O=c1cc(NCCC(CNCc2ccoc2)NCc2cc(Br)cc(Br)c2)[nH]c2ccccc12` (stereo not given), the inhibition was determined as 6.77% in experiment [1], 6.66% in experiment [2] and 9.4% in experiment [3].
For the molecule `O=C(NCCNc1nc(NCCNC(=O)Nc2ccccc2)c2ccc(=O)n(-c3c(F)cccc3F)c2n1)Nc1ccccc1`, the inhibition in experiment [1] is 2.75%; in experiment [2], 1.99%; in experiment [3], -0.37%.
The corresponding values for `O=C(/C=C/c1ccc(C(F)(F)F)cc1)N1CCc2cc3nccc(N4CCN5CCC[C@H]5C4)c3cc21` are 1.68%, 2.34% and 0.92%.
For `Fc1cccc(COc2ccc(Nc3ncnc4sc(C#CCNC5CCCC5)cc34)cc2Cl)c1`, in that order: 2.71%, 2.09% and 2.47%.
For `O=S(=O)(c1c(Cl)cc(Cl)cc1Cl)N1CCCCC(c2ccc(F)c(F)c2)=N1`, in that order: 0.21%, 2.09% and 1.47%.
Consider `C=CCN1C(=O)C(=Cc2cc(Br)ccc2O)SC1=Nc1ccccc1`, for which the figures for the inhibition in experiment [1], in experiment [2] and in experiment [3] were 8.65%, 6.8% and 14.5%, respectively.
Turning to `COc1ccc2nc(N)nc(C)c2c1`, the inhibition in experiment [1] was found to be 4.18%; in experiment [2] it was 2.86%; in experiment [3], 2.78%.
Turning to `CCNc1cc(C(=O)N[C@@H](Cc2cccc(Cl)c2)[C@H](O)CNC(C)CCCC(C)C)cc(N2CCCCS2(=O)=O)c1` (stereo not given in full), the inhibition in experiment [1] is -0.84%; in experiment [2], -1.5%; in experiment [3], -4.25%.
For `O=C(Cc1c[nH]cn1)Nc1ccc(-c2ccc(-c3nc4cc(F)ccc4[nH]3)cc2)cc1`, in that order: 1.05%, 0.28% and -0.48%.
As for `O=C(c1ccco1)N1CCN(c2nc(-c3ccc(Cl)cc3)nc3ccccc23)CC1`, the figures for the inhibition in experiment [1], in experiment [2] and in experiment [3] were 6.35%, 1.81% and 4.42%, respectively.
As to `COc1cc(Nc2ncnc3cc(OC)c(OC)cc23)cc([N+](=O)[O-])c1`, the inhibition was -1.65% in experiment [1], 0.11% in experiment [2] and -0.41% in experiment [3].
For `COc1ccccc1-n1ccnc1SCC(=O)Nc1cccc(C(F)(F)F)c1`, in that order: 3.36%, 1.61% and 2.6%.
The corresponding values for `CC1(C)NC(N)=NC(=N)N1OCCCc1cc(Cl)c(Cl)cc1Cl` are 3.14%, 2.31% and 2.77%.
As for `O=C(Nc1ccccc1)NC1CCN(CCC2(c3ccc(Cl)c(Cl)c3)COCN(C(=O)c3ccccc3)C2)C1` (stereo not given), the inhibition is 4.31% in experiment [1], 4.43% in experiment [2] and 4.63% in experiment [3].
For `COc1ccc2nccc([C@@H](O)CN3CCC(NC(=O)c4ccc5cc[nH]c5c4)CC3)c2c1`, in that order: 4.43%, 4.82% and 1.32%.
The corresponding values for `CC1(C)N=C(N)N=C(N)N1c1cc(Cl)c(Cl)c(Cl)c1` are 1.4%, 0.23% and 2.36%.
The corresponding values for `COc1cc(C=CC(=O)N2CCC3(CC2)CC(=O)c2ccccc2O3)cc(OC)c1OC` are 1.6%, 2.09% and -0.58%.
As for `Cc1[nH]c(C)c(-c2ccc(Oc3ccc(Cl)cc3)cc2)c(=O)c1Br`, the inhibition is -0.61% in experiment [1], 0.25% in experiment [2] and -0.13% in experiment [3].
The corresponding values for `Cc1cc(-c2cc3nc4c(c(O)n3n2)CCCC4)c(C)o1` are 4.05%, 8.94% and 6.14%.
Consider `CCOc1cc(C)ccc1C1CCN(CCCCNC(=O)c2ccc(-c3ccc(Cl)cn3)cc2)CC1`, for which the inhibition is 1.1% in experiment [1], -0.06% in experiment [2] and -0.83% in experiment [3].
